Source: PubChem BioAssay (NCATS)
Results filed as inconclusive are left out. Calls of active or inactive are those of the source. Unless noted, calls follow the shape of the dose curve; as a rule, active = well fitted curve in the direction sought with a large enough effect; inconclusive = small, poorly fitted or top-dose-only effect, or another doubt; inactive = no such curve, though single readings can be large; an effect the other way counts as inactive or inconclusive.

Tests used:
[1] = molecular target: D(1A) dopamine receptor (Homo sapiens) (UniProt P21728); assay: HTS Assay for Allosteric Agonists of the Human D1 Dopamine Receptor: Primary Screen for Potentiators (AID 488982); also: potency is read from the fitted curve at half-maximal effect
Procedure, shortened: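 Tetracycline-induced HEK293 Trex D1 cells with forced coupling to calcium, loaded with no-wash calcium dye; kinetic fluorescence read 180 s after compound addition for agonism, then a further 180 s after an EC20 dopamine challenge for potentiation.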

[2] = molecular target: D(1A) dopamine receptor (Homo sapiens) (UniProt P21728); assay: HTS Assay for Allosteric Agonists of the Human D1 Dopamine Receptor: Primary Screen for Antagonists (AID 488983);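 also: calcium flux response to an EC80 dopamine challenge measured with no-wash dye; % is scaled to controls: 0 for no effect and ±100 for the full control effect; nearly all actives have a fitted effect of over 65% in size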
Procedure, shortened: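 Calcium-flux read-out in inducible HEK293 T-REx cells expressing D1, dye-loaded 30–90 min at room temperature. Kinetic reads: 180 s after compound (agonist phase), then 180 s after an EC80 dopamine challenge.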

[3] = Validation screen for small molecules that induce genotoxicity in human embryonic kidney (HEK293T) cells expressing luciferase-tagged ELG1 (AID 493106); also: 0% is about no effect
Procedure, shortened: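 ELG1-luciferase reporter readout (ONE-Glo, 30 min, room temperature) after 16 hr compound treatment at 37 °C of HEK293T cells at 2,000 per well. Rising luminescence flags genotoxic stress.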

[4] = molecular target: ATPase family AAA domain-containing protein 5 (Homo sapiens) (UniProt Q96QE3); assay: Validation screen for small molecules that inhibit ELG1-dependent DNA repair in human embryonic kidney (HEK293T) cells expressing luciferase-tagged ELG1 (AID 493107); also: nearly all actives have a fitted effect of over 70% in size; also: potency is read from the fitted curve at half-maximal effect
Procedure, shortened: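 Luciferase read-out, ONE-Glo, 30 min at room temperature, follows 16 h co-exposure at 37 C of compound and the DNA-damaging agent 5-fluorouridine. Cells: HEK293T with ELG1-luciferase fusion, 2,000 per well, DMSO as vehicle.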

[5] = Nrf2 qHTS screen for inhibitors: Validation (AID 493153; active = well fitted inhibition curve with a large enough effect in the main read-out, with a control signal flat, not every such curve was filed as active; also: potency is read from the fitted curve at half-maximal effect); details: Potency: luciferase luminescence; viability change: measured here: cytotoxicity max response
Procedure, shortened: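 Concentration-response on A549 ARE_Fluc reporter cells exposed 18-24 h at 37 C, 5% CO2. Cytotoxicity read first by CellTiter-Fluor fluorescence (Ex 405/Em 525), then Nrf2 inhibition by BugLite luminescence after 15 min.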

[6] = qHTS for Inhibitors of Cell Surface uPA Generation: Validation Assay (AID 493164);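 also: RAW 264.7 macrophage cells exposed to compound for 18 h; 0% is about no effect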
Procedure, shortened: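 ATP-Lite luminescence read-out: ATP remains high when uPA activity-dependent LF translocation into the cytoplasm is blocked. RAW 264.7 cells, 18 h compound exposure at 37 C; 7-point titration, 2.45 nM to 38.3 uM final.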

[7] = molecular target: Galactokinase (Homo sapiens) (UniProt P51570); assay: qHTS Validation Assay for Inhibitors of Human Galactokinase (GALK) (AID 493189); also: 0% is about no effect
Procedure, shortened: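 GALK (5 nM) with 35 uM ATP and 100 uM galactose in HEPES pH8.0, MgCl2, NaCl, DTT, BSA; 1 h at room temperature. Residual ATP read by Kinase-Glo Plus luminescence after 10 min.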

[8] = Validation screen for small molecules that induce DNA re-replication in SW480 colon adenocarcinoma cells (AID 504364); also: 0% is about no effect
Procedure, shortened: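 Image-based DNA content read-out: Hoechst stain 40 min, total nuclear fluorescence intensity (ex 405 nm, em 500-530 nm) after 48 h compound exposure of 250 SW480 cells/well at 37 C, 5% CO2, versus DMSO vehicle.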

[9] = molecular target: Peptidyl-prolyl cis-trans isomerase NIMA-interacting 1 (Homo sapiens) (UniProt Q13526); assay: qHTS Validation Assay to Find Inhibitors of Pin1 (AID 504536; active = well fitted inhibition curve with a large enough effect in the polarisation, with a control signal flat, not every such curve was filed as active; the % refers to the polarisation;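 also: 0% = full Pin1 enzyme wells and -100% = no-enzyme wells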)
Procedure, shortened: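 Fluorescence polarization competition: compounds (titration) displace HiFluor-488-labeled Pin1-1b peptide from Pin1 (0.3 uM final) in pH 7.5 HEPES buffer with DTT, 10 min at room temperature; %Activity normalized to no-enzyme wells, curves fitted.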

[10] = molecular target: Phosphoglycerate kinase, glycosomal (Trypanosoma brucei brucei) (UniProt P07378); assay: qHTS Validation Assay to Find Inhibitors of Phosphoglycerate Kinase (AID 504547);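 also: control wells lack PGK and mark full inhibition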
Procedure, shortened: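 Compounds are pinned into the substrate/PGK mixture, and GAPDH (100nM final) is added to start the reaction by producing 1,3-BPG. After 60 minutes at room temperature, Kinase-Glo Plus is added and luminescence is measured 10 minutes later.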

[11] = molecular target: phosphoglycerate mutase (Leishmania major) (UniProt Q4Q090); assay: qHTS Validation Assay to Find Inhibitors of Phosphoglycerate Mutase (AID 504548); also: series mostly up to about 58 µM; % is scaled to controls: 0 for no effect and ±100 for the full control effect
Procedure, shortened: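 Luminescent end-point read-out via Kinase-GloPlus after a 10-minute development. Reaction: 1.25nM Leishmania major PGAM with substrate and compound, 45 minutes at room temperature in TEA buffer (pH 7.6) with MgCl2 and Tween-20.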

[12] = molecular target: Ubiquitin carboxyl-terminal hydrolase 1 (Homo sapiens) (UniProt O94782); assay: Inhibitors of USP1/UAF1: Pilot qHTS (AID 504865);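 also: rhodamine fluorescence freed from ubiquitin-rhodamine substrate followed over time; top concentration of the series differs between compounds; % is scaled to controls: 0 for no effect and ±100 for the full control effect; nearly all actives have a fitted effect of over 35% in size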
Procedure, shortened: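 USP1/UAF1 complex (1nM) preincubated with compound 15 min at room temperature, then Ub-Rho substrate (150nM final) added. Fluorescence read kinetically at 480/540 nm, 6 reads every 60 seconds. Buffer: 50mM HEPES pH 7.8, 0.5mM EDTA, 0.1 mg/ml BSA, 1mM TCEP, 0.01% Tween-20.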

[13] = qHTS for Inhibitors of ATXN expression: Validation (AID 588378); also: series mostly up to about 57 µM; % is scaled to controls: 0 for no effect and ±100 for the full control effect; nearly all actives have a fitted effect of over 75% in size
Procedure, shortened: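 Luminescence from an ATXN2-FFLuc reporter in HEK293 cells served as read-out after 24 h compound treatment at 37 degrees C; CellTiter-Fluor fluorescence was recorded first to assess viability.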

[14] = molecular target: Estrogen receptor (Homo sapiens) (UniProt P03372); assay: qHTS assay for small molecule antagonists of estrogen receptor alpha signaling (AID 588513; active = well fitted curve in the direction sought with a large enough effect in the signal ratio, with a control signal flat, not every such curve was filed as active; the % refers to the signal ratio; also: % is scaled to controls: 0 for no effect and ±100 for the full control effect)
Procedure, shortened: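 ER-alpha-UAS-bla GripTite HEK 293 cells in medium with 2% charcoal/dextran-treated FBS were preincubated 4 h at 37 C, dosed with compound (1:2 titration), stimulated with 0.5nM 17-beta-estradiol for 18 h, then read by CCF4 beta-lactamase fluorescence.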

[15] = molecular target: Estrogen receptor (Homo sapiens) (UniProt P03372); assay: qHTS assay for small molecule agonists of estrogen receptor alpha signaling (AID 588514; calls by dose curve;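 also: 0% = vehicle only and 100% = reference agonist; nearly all actives have a fitted effect of over 70% in size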)
Procedure, shortened: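 EC50 and efficacy came from Hill fits of beta-lactamase reporter signal (CCF4 dye, 2 h at room temperature) scaled between DMSO and 20 nM 17-beta-estradiol. Agonist mode: HEK293 ER-alpha-UAS-bla cells in charcoal/dextran-stripped serum medium, 18 h compound exposure at 37 C.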

[16] = molecular target: Thyrotropin-releasing hormone receptor (Homo sapiens) (UniProt P34981); assay: qHTS for Small Molecule Agonists and Allosteric Enhancers of Human TRH Receptor: Validation Screen for Agonists (AID 493127;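 active = calcium activation more than 3 SD above the typical response in the agonist read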;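 also: intracellular calcium rise by fluo-8 fluorescence before TRH EC20 addition; 0% is about no effect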); details: TRH receptor agonist cell assay; at 2 µM; stronger effect = higher value
Procedure, shortened: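 Compound-evoked intracellular calcium release in fluo-8-loaded TRHR cells, read kinetically on FDSS (Ex 480/Em 530, 1 s/cycle) after 23 nL pintool transfer. Agonist phase preceded 10 nM TRH EC20 addition.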

[17] = qHTS for Inhibitors of ATXN expression: Validation of Cytotoxic Assay (AID 588349); also: % is scaled to controls: 0 for no effect and ±100 for the full control effect
Procedure, shortened: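 Cytotoxicity counter-screen: ATP-based luminescent viability (CellTiter Glo) after 72 hr exposure of HEK293 cells to a compound titration at 37 degrees C.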

[18] = molecular target: ATP-dependent 6-phosphofructokinase (Trypanosoma brucei brucei) (UniProt O15648); assay: qHTS Assay to Find Inhibitors of T. brucei phosphofructokinase: hit validation (AID 492961);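 also: luminescence reports ADP formed as PFK phosphorylates fructose-6-phosphate with ATP; series mostly up to about 51 µM; % is scaled to controls: 0 for no effect and ±100 for the full control effect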
Procedure, shortened: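 Compounds titrated; %activity normalized to 0x and 1x enzyme controls, curve-fitted. Readout: ADP-Glo luminescence after 45 min room-temperature reaction of 1.25 nM PFK, 0.1 mM ATP, 0.5 mM F6P, pH 8.0.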

[19] = molecular target: DNA dC->dU-editing enzyme APOBEC-3G (Homo sapiens) (UniProt Q9HC16); assay: qHTS for inhibitors of Vif-A3G interactions: Validation (AID 588379); also: 0% is about no effect
Procedure, shortened: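 Yellow fluorescence (Ex 488, Em 500-530) of Vif-coexpressing HeLa A3G-eYFP cells, scanned by Acumen cytometer, reports blocked A3G degradation. Cells plated at 700/well overnight at 37 deg C before compound addition, then a further overnight compound incubation at 37 deg C.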

Chain of Peptidyl-prolyl cis-trans isomerase NIMA-interacting 1 (Homo sapiens) (Q13526 whole entry, looked up): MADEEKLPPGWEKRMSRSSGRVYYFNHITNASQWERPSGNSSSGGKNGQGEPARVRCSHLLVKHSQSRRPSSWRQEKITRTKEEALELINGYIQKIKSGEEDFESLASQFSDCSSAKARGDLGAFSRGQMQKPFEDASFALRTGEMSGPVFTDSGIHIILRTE
Chain of ATP-dependent 6-phosphofructokinase (Trypanosoma brucei brucei) (O15648 whole entry, looked up): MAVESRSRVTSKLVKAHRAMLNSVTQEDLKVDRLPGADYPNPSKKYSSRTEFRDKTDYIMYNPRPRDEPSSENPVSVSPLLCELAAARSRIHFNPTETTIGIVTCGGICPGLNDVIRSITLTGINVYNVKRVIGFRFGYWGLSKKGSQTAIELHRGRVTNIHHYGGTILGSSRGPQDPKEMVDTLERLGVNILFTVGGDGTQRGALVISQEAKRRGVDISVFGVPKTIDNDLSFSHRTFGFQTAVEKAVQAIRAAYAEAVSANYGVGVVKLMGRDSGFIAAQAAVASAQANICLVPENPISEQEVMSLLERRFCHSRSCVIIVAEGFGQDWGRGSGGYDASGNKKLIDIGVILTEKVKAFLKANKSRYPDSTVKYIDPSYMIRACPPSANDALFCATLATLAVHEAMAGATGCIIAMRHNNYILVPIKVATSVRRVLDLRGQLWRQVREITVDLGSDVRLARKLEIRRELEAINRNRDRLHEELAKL
Chain of Ubiquitin carboxyl-terminal hydrolase 1 (Homo sapiens) (O94782 whole entry, looked up): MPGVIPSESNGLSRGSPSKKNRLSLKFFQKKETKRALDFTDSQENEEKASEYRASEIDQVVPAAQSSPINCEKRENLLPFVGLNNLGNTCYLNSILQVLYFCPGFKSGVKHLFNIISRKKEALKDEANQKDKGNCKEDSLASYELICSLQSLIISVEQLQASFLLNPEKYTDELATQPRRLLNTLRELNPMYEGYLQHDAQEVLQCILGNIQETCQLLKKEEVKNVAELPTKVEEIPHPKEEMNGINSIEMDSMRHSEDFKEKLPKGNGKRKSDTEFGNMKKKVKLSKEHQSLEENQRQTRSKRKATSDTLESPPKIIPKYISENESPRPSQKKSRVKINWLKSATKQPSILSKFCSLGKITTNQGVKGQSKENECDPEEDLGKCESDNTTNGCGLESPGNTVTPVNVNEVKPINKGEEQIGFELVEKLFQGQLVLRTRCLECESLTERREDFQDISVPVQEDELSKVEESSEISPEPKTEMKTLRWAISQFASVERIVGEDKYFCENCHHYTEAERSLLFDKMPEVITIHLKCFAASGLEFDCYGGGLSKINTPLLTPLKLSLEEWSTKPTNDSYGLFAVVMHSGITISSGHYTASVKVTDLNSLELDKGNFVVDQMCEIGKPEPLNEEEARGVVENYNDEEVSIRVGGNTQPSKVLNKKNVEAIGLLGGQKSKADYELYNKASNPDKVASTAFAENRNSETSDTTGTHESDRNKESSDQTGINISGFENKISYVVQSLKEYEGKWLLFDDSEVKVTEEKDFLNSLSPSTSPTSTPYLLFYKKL
Chain of D(1A) dopamine receptor (Homo sapiens) (P21728 whole entry, looked up): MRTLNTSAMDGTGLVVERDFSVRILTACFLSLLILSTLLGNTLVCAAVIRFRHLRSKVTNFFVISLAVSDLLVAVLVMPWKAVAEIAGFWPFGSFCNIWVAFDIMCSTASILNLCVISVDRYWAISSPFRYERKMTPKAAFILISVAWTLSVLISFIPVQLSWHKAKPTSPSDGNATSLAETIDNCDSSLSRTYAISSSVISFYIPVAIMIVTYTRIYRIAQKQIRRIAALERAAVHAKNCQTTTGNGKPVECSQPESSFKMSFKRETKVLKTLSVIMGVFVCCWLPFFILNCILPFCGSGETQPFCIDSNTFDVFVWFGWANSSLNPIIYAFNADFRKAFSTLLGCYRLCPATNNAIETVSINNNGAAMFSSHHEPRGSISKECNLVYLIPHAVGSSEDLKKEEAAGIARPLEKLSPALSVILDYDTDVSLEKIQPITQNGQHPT
Chain of Thyrotropin-releasing hormone receptor (Homo sapiens) (P34981 whole entry, looked up): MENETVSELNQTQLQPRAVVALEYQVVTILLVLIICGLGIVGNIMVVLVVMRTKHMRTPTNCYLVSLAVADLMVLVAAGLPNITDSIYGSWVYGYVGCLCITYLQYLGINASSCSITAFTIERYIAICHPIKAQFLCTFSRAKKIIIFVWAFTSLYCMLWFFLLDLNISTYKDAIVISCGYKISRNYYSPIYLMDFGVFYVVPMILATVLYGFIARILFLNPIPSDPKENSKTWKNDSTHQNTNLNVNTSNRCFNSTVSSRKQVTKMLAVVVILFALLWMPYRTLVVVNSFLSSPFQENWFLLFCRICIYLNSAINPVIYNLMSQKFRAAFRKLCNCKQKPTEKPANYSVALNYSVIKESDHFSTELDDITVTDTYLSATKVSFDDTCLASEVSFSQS
Chain of Galactokinase (Homo sapiens) (P51570 whole entry, looked up): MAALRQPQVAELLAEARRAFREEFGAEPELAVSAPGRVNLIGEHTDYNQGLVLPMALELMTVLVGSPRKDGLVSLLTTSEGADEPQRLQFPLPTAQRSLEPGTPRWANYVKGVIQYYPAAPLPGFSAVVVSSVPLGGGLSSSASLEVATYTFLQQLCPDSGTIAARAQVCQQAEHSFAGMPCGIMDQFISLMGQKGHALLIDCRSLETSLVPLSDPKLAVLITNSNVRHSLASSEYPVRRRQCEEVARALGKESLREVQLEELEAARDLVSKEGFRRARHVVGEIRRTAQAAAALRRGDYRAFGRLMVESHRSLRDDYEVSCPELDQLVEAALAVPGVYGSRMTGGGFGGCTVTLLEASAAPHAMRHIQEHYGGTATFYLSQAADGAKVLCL
Chain of Phosphoglycerate kinase, glycosomal (Trypanosoma brucei brucei) (P07378 whole entry, looked up): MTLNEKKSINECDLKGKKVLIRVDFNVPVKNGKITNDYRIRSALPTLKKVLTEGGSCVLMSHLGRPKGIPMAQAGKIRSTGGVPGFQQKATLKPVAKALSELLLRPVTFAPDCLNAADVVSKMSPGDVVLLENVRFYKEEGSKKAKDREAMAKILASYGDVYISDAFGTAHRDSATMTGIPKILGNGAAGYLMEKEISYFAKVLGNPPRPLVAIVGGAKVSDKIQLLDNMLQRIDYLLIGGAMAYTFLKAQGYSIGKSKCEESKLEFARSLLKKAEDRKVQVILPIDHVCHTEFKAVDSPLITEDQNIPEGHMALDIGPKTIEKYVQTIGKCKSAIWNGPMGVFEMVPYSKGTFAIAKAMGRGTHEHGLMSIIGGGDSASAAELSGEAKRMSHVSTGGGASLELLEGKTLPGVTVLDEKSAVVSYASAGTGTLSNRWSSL
Chain of ATPase family AAA domain-containing protein 5 (Homo sapiens) (Q96QE3 whole entry, looked up, the tested form may be a part): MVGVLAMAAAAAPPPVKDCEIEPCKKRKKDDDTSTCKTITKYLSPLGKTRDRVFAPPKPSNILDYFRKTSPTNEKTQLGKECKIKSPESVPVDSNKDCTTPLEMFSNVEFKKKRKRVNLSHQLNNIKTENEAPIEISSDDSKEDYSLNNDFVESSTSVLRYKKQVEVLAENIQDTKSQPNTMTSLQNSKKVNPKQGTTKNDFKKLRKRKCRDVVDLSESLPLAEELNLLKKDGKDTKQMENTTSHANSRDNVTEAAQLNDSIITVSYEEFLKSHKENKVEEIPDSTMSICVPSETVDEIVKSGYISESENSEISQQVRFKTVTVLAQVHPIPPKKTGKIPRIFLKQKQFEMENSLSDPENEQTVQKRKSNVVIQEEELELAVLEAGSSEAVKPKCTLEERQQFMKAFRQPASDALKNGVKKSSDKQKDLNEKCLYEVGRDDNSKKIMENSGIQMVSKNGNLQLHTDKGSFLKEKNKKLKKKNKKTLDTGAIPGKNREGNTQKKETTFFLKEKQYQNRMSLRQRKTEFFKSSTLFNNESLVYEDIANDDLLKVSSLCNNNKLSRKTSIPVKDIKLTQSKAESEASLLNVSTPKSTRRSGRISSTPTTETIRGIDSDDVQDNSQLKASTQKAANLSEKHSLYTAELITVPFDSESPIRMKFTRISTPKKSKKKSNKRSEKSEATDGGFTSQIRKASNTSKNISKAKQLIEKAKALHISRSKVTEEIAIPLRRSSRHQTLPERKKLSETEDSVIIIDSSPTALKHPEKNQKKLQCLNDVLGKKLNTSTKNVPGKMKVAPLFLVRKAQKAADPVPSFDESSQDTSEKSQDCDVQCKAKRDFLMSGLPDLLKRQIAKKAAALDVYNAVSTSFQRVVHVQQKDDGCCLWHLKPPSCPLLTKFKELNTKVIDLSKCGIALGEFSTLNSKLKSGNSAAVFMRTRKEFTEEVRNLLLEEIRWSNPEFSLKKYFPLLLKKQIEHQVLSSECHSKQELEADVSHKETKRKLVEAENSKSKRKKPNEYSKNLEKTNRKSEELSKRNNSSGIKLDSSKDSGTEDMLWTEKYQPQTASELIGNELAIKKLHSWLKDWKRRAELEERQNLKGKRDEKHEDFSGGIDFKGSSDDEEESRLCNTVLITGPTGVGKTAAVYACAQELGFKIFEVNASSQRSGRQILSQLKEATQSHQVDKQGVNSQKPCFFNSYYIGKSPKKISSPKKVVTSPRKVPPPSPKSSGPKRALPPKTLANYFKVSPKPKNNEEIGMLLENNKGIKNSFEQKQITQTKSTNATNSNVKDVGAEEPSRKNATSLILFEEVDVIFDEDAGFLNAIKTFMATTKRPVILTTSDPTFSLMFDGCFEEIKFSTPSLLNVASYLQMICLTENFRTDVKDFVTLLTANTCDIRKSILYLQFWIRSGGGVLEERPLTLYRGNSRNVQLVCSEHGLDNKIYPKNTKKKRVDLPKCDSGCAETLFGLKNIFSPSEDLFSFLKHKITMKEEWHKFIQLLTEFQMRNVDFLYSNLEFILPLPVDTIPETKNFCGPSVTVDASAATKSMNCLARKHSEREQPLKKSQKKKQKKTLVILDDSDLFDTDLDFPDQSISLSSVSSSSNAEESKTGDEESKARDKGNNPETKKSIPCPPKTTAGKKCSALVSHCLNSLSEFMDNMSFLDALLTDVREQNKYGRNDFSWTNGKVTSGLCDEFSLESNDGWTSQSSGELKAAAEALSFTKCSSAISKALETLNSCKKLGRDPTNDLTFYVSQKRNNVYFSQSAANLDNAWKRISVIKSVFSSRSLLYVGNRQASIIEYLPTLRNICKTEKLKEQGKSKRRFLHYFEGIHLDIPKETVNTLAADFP

C[C@]12C=CC(=O)C=C1CC[C@H]1[C@@H]3C[C@@H](O)[C@](O)(C(=O)CO)[C@@]3(C)C[C@H](O)[C@@]12F
active: Potency [5] 0.082 µM
inactive: Potency [1] | Potency [2] | Potency [3] | Potency [4] | outcome [6] | outcome [7] | outcome [8] | outcome [9] | outcome [10] | outcome [11] | Potency [12] | Potency [13] | outcome [14] | Potency [15]
-4.26%: viability change [5]

CC(C)COCC(CN(Cc1ccccc1)c1ccccc1)N1CCCC1 (stereo not given)
inactive: Potency [1] | Potency [2] | Potency [3] | activation [16] 0.812% | Potency [5] | outcome [6] | outcome [7] | outcome [8] | outcome [9] | outcome [10] | Potency [12] | Potency [17] | Potency [13]
2.97%: viability change [5]

Cc1nc2c([nH]1)c(=O)n(C)c(=O)n2Cc1ccco1
inactive: Potency [1] | Potency [2] | Potency [3] | activation [16] 0.812% | Potency [5] | outcome [6] | outcome [7] | outcome [8] | outcome [9] | outcome [10] | Potency [12] | Potency [17] | Potency [13]
-1.43%: viability change [5]

CC(C)NNC(=O)c1ccncc1
1.54%: viability change [5]
inactive: Potency [1] | Potency [2] | outcome [18] | Potency [5] | outcome [6] | outcome [7] | outcome [8] | outcome [9] | outcome [10] | Potency [12] | Potency [13]

CCCN(CCC)CCc1cccc2c1CC(=O)N2
1.11%: viability change [5]
inactive: Potency [1] | Potency [2] | Potency [4] | activation [16] -3.31% | Potency [5] | outcome [7] | outcome [8] | outcome [9] | Potency [12] | Potency [17] | Potency [13]

C[C@]12CC[C@@H]3c4ccc(O)cc4C[C@@H](CCCCCCCCCS(=O)CCCC(F)(F)C(F)(F)F)[C@H]3[C@@H]1CC[C@@H]2O (stereo not given in full)
inactive: Potency [1] | Potency [2] | Potency [3] | outcome [6] | outcome [9] | outcome [10] | outcome [11] | Potency [17] | Potency [13]

CC(=O)[C@@]1(O)CC[C@H]2[C@@H]3CCC4=CC(=O)CC[C@]4(C)[C@H]3CC[C@@]21C
inactive: Potency [1] | Potency [2] | outcome [18] | Potency [4] | outcome [9] | Potency [12] | Potency [13]

Fc1ccc(C(c2ccc(F)cc2)N2CCN(C/C=C/c3ccccc3)CC2)cc1
-8.46%: viability change [5]
inactive: Potency [1] | Potency [2] | Potency [3] | Potency [5] | outcome [6] | outcome [7] | outcome [9] | outcome [10]
active: Potency [4] 23.1 µM

CSc1ccc(C(=O)c2[nH]c(=O)[nH]c2C)cc1
active: Potency [1] 2.31 µM
0%: viability change [5]
inactive: Potency [2] | outcome [18] | Potency [5] | outcome [7] | outcome [8] | outcome [9] | outcome [11] | Potency [12] | Potency [13]

N[C@@H](COP(=O)(O)O)C(=O)O
inactive: Potency [1] | Potency [2] | Potency [4] | activation [16] 1% | Potency [5] | outcome [7] | outcome [8] | outcome [9] | outcome [10] | outcome [11] | Potency [12] | Potency [17] | Potency [13] | outcome [19]
6.46%: viability change [5]
